PubChem BioAssay (NCATS)
Inconclusive results are not listed. A call without a number means that no potency is given here. Activity calls are given as the source filed them. Calls follow the shape of the dose curve; as a rule, active = well fitted inhibition curve with a large enough effect; inconclusive = small, poorly fitted or top-dose-only effect; inactive = flat fitted curve, though single readings scatter.

What follows are compounds tested against Calcium and integrin-binding protein 1 (Homo sapiens) (UniProt Q99828) (assay: Primary qHTS for Identification of Calcium Integrin Binding Protein 1 (CIB1) Competitor (AID 1508620; also: top concentration of the series differs between compounds)). Details: CIB1-GST / FITC-alphaIIb peptide fluorescence polarization; series mostly up to 114 µM.
Chain of Calcium and integrin-binding protein 1 (Homo sapiens) (Q99828 whole entry, looked up): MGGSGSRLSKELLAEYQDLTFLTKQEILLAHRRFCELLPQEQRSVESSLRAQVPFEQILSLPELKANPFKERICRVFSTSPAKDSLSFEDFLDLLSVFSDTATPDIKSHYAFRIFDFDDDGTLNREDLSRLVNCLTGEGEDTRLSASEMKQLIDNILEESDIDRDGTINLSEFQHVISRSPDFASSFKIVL
Method in brief: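 Fluorescence polarization competition: GST-tagged CIB1 (1 uM final) preincubated with compound 15 min at room temperature, then FITC-labelled alphaIIb peptide (100 nM final) added. After 15 min at room temperature, polarization read at Ex 480/Em 540.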

SMILES | Potency
O=C(OCc1c(-c2ccccc2)no[n+]1[O-])c1ccccc1 | inactive
CC(C)c1cc2c(s1)c1cnn(Cc3ccccc3F)c(=O)c1n2C | inactive
O=C(C1CCN(c2nc(-c3ccc(Br)cc3)cs2)CC1)N1CCNCC1 | inactive
Cc1ccc2nc3sc(C(=O)NCCc4cccnc4)cc3cc2c1 | inactive
CCOC(=O)c1ccoc1-c1ccc2ncnc(NCc3ccc(C)o3)c2c1 | inactive
Cc1ccc(Cn2ncc3c4sc(C)cc4n(C)c3c2=O)cc1 | inactive
COc1ccc(C(CC(=O)N2CC(C)CC(C)C2)c2c(O)cc(OC)cc2OC)cc1 (stereo not given) | inactive
CC(=O)Nc1cc2c(s1)CNCC2 | inactive
Cc1nc(NCc2ccc(-c3cccnc3)cc2)c2ccccc2n1 | inactive
Cc1nnc(-c2cnn(C)c2)n1CCCn1ccnc1 | inactive
COc1cccc(Nc2nn3c(=O)c4ccccc4nc3s2)c1 | inactive
COc1ccccc1-c1csc(N2CCC(C(N)=O)CC2)n1 | inactive
COC(=O)c1ccnc(NCc2ccc(O)c3ncccc23)c1 | inactive
COc1ccc(C2Nc3ccccc3C(=O)N2Cc2ccco2)cc1COc1ccccc1C (stereo not given) | inactive
COc1ccc(C2c3c(nc(Cc4ccccc4)[nH]c3=O)Oc3ccc4ccccc4c32)cc1OC (stereo not given) | inactive
COc1ccc(-c2nnc3n2N=C(c2ccc(OC)cc2OC)CS3)cc1 | inactive
O=S(=O)(Nc1ccccc1)c1ccc(NCc2cccc(Cl)c2O)cc1 | inactive
Cc1cc2c(s1)c1cnn(Cc3c(C)cc(F)cc3C)c(=O)c1n2C | inactive
COc1cccc(NC(=S)N2CCN(c3ccc(C(F)(F)F)cc3[N+](=O)[O-])CC2)n1 | inactive
CC(=O)Nc1sc2c(c1-c1cc3ccccc3s1)CCNC2 | inactive

SMILES | Potency
O=C1CCCC2=C1C1(CCCC1)N=C(Nc1nc3ccccc3n1Cc1ccccc1)N2 | inactive
Cc1ccc(N[S+](=O)([O-])c2cc3c(cc2NC2CC2)NC(=O)CC3)cc1C | inactive
Cc1ccnc(NC(=S)N2CCN(c3cccc(C(F)(F)F)n3)CC2)c1 | inactive
CNC(=O)C1=C(C)NC(Nc2nc3ccccc3o2)=NC1c1[nH]ncc1Cl (stereo not given) | inactive
COc1ccc(OCc2cc(C3Nc4ccccc4C(=O)N3Cc3ccccc3)ccc2OC)cc1 (stereo not given) | inactive
Cc1cc2c(s1)c1cnn(Cc3ccc(Br)cc3F)c(=O)c1n2C | inactive
COc1ccc(C(=O)Nc2ccc(-c3nc4ccccc4[nH]3)cc2)cc1OC | inactive
Cn1ncc(Cl)c1C1N=C(Nc2nc3ccccc3o2)NC2=C1C(=O)CCC2 (stereo not given) | inactive
COc1ccc(C(=O)Nc2ccc(-c3nc4ccccc4[nH]3)cc2)cc1C(F)(F)F | inactive
COc1ccc(OC)c(-c2nnc(NC(=O)Nc3ccc4ccccc4c3)s2)c1 | inactive
COc1ccccc1CNC(=O)Nc1nnc(-c2ccncc2)s1 | inactive
O=C1c2ccccc2C(=O)N1Cc1cccnc1 | inactive
Cc1ccc(OCCn2c(CCNC(=O)C3CC3)nc3ccccc32)cc1 | inactive
O=C(OCC#CCNc1nnc(-c2cccc3ccccc23)o1)c1cccs1 | inactive
O=[S+]([O-])(NCC#CCSc1nnc(-c2cccc3ccccc23)o1)c1ccc(F)cc1 | inactive
Oc1cccc2cc(Nc3ccccc3)cnc12 | inactive
Cc1ccc(OCCn2c(CCNC(=O)c3ccc(C)cc3)nc3ccccc32)cc1 | inactive
Cc1cnc(-c2ccccc2N(C)C)nc1NCc1ccc(-c2cccnc2)cc1 | inactive
Nc1c(-c2ccccc2)cc[nH]c1=O | inactive
Cc1cc2c(s1)c1cnn(Cc3c(F)cccc3F)c(=O)c1n2C | inactive
